Consider five compounds from PubChem BioAssay (EPA / NIEHS).

Records with an inconclusive call do not appear. Some compounds were tested as several samples or in several runs, with calls that do not always agree. Activity calls are given as the source filed them. The calls were made as follows, unless noted: active = hit-call score of the fitted dose curve at least 0.9, where 1 is the maximum; inconclusive = response in the unintended direction; inactive = score below 0.9.

The nature of assay [1]: ATG_TGFb_CIS: Attagene CIS-FACTORIAL HepG2 Assay for human Transforming Growth Factor (TGF) (AID 2282967; active = hit-call score of the fitted dose curve at least 0.9, where 1 is the maximum; inactive = score below 0.9). Conditions: HepG2 Attagene CIS TGFb reporter, mRNA transcription; actives raise or lower the signal. In a few lines: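 HepG2 cells transiently transfected with cis-promoter-driven multiplexed reporter units; 24 h compound exposure. Reporter mRNA measured by RT-PCR, 6-FAM labeling, HpaI digestion and capillary electrophoresis; bidirectional fit versus DMSO baseline.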

A short description of assay [2]: ATG_VDRE_CIS: Attagene CIS-FACTORIAL HepG2 Assay for human Vitamin D Receptor Element (VDRE) (AID 2282968; active = hit-call score of the fitted dose curve at least 0.9, where 1 is the maximum; inactive = score below 0.9). Conditions: HepG2 VDRE cis-reporter transcription, actives raise or lower the signal. In a few lines: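 In transiently transfected HepG2 liver cells, gain or loss of reporter mRNA after 24 h exposure is scored relative to DMSO, using fluorescence detection by capillary electrophoresis of RT-PCR products.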

Assay [3] concerns the target Nuclear receptor subfamily 1 group I member 3 (Homo sapiens) (UniProt Q14994). The assay is described as follows: ATG_CAR_TRANS: Attagene TRANS-FACTORIAL HepG2 Assay for human Constitutive Androstane Receptor (CAR) (AID 2282969).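 Also: activators raise reporter mRNA above DMSO so AC50 marks induction.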 Conditions: HepG2 Attagene TRANS-FACTORIAL CAR reporter. The gist of the method:
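Readout is reporter mRNA induction, quantified by fluorescent primer extension and capillary electrophoresis after RT-PCR. Cells were HepG2 transiently carrying chimeric NR-Gal4 constructs with GAL4-UAS reporters, treated for 24 h; activity scored upward from DMSO.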

Assay [4] deals with X-box-binding protein 1 (Homo sapiens) (UniProt P17861). The assay is described as follows: ATG_Xbp1_CIS: Attagene CIS-FACTORIAL HepG2 Assay for human X-box Binding Protein 1 (XBP1) (AID 2282972; active = hit-call score of the fitted dose curve at least 0.9, where 1 is the maximum; inactive = score below 0.9). Conditions: HepG2 XBP1 cis-element reporter, Attagene multiplex; actives raise or lower the signal. In a few lines:
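HepG2 cells transiently transfected with multiple cis-element reporter units report endogenous TF activity; 24 h exposure, then reporter mRNA measured by RT-PCR, 6-FAM labelling, HpaI digestion and capillary electrophoresis. Bidirectional fitting versus DMSO.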

Assay [5] is described as follows: ATG_M_19_TRANS: Attagene TRANS-FACTORIAL HepG2 Assay for M19 Transcription Factor (Internal Marker) (AID 2282974). Conditions: HepG2 Attagene TRANS-FACTORIAL M19 internal marker reporter. The gist of the method:
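24 h chemical exposure of transiently transfected HepG2 (MRTU library). RNA → oligo(dT) RT → PCR → 6-FAM labelling → HpaI cut → CE fluorescence. Positive-direction fit vs DMSO baseline; background internal-marker readout.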

Assay [6] in a line: ATG_GAL4_TRANS: Attagene TRANS-FACTORIAL HepG2 Assay for GAL4 (Internal Marker) (AID 2282976). The conditions noted are these: HepG2 Attagene TRANS GAL4 internal marker reporter. The gist of the method: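 RT-PCR/capillary electrophoresis readout of reporter mRNA. HepG2, transient MRTU transfection (GAL4-UAS reporters), 24 h compound exposure. Background-control endpoint, positive direction vs DMSO baseline.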

Assay [7] deals with Bile acid receptor (Homo sapiens) (UniProt Q96RI1). Put plainly: ATG_FXR_TRANS: Attagene TRANS-FACTORIAL HepG2 Assay for Farnesoid X Receptor (FXR) (AID 2282979).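 Also: hits raise reporter mRNA above DMSO so AC50 marks FXR activation.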 Conditions: HepG2 Attagene TRANS FXR-GAL4 reporter transcription. The gist of the method: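 Read-out: fluorescent reporter transcripts quantified by capillary electrophoresis after RT-PCR of total RNA. Source cells were HepG2 transiently carrying chimeric NR-GAL4 plus GAL4-UAS reporter units, dosed 24 h. Activity fitted upward relative to DMSO baseline.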

Assay [8] addresses Oxysterols receptor LXR-alpha (Homo sapiens) (UniProt Q13133). The assay is described as follows: ATG_LXRa_TRANS: Attagene TRANS-FACTORIAL HepG2 Assay for human Liver X Receptor alpha (LXRa) (AID 2282980). The conditions noted are these: HepG2 Attagene TRANS reporter, LXRa transactivation. In a few lines: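 Read-out: reporter transcript levels by RT-PCR plus capillary electrophoresis, fluorescence intensity. Transiently transfected HepG2, exogenous NR-GAL4 chimera, GAL4-UAS reporters; 24 h compound exposure. Activity = increase over DMSO negative control.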

Assay [9] deals with Oxysterols receptor LXR-beta (Homo sapiens) (UniProt P55055). Put plainly: ATG_LXRb_TRANS: Attagene TRANS-FACTORIAL HepG2 Assay for human Liver X Receptor beta (LXRb) (AID 2282981). Conditions: HepG2 Attagene TRANS GAL4-LXRb reporter, mRNA. In a few lines:
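Cells: HepG2, transiently transfected with GAL4-UAS reporter units plus LXRb-Gal4 fusion. Treatment: 24 h. Detection: reporter mRNA by RT-PCR, 6-FAM labelling, HpaI digestion, capillary electrophoresis.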

A short description of assay [10]: ATG_M_06_TRANS: Attagene TRANS-FACTORIAL HepG2 Assay for M06 Transcription Factor (Internal Marker) (AID 2282983). The conditions noted are these: HepG2 Attagene TRANS M06 internal marker reporter. In a few lines: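 After a 24 h chemical treatment of transfected HepG2, RNA underwent DNase I treatment, reverse transcription and reporter-specific PCR; labelled, HpaI-digested products were sized by capillary electrophoresis. Signal increase relative to DMSO defined activity.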

Assay [11] in a line: ATG_M_32_TRANS: Attagene TRANS-FACTORIAL HepG2 Assay for M32 Transcription Factor (Internal Marker) (AID 2282984).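 Also: transcript level of a background control reporter unit measured by RT-PCR and capillary electrophoresis.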 Conditions: HepG2 Attagene TRANS M32 internal marker reporter. The gist of the method: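 Using transiently transfected HepG2 cells exposed to test chemicals for 24 h, reporter transcripts are converted to labelled cDNA fragments and quantified by capillary electrophoresis. DMSO defines the activity baseline.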

Assay [12] concerns the target Transcriptional activator Myb (Homo sapiens) (UniProt P10242). Put plainly: ATG_Myb_CIS: Attagene CIS-FACTORIAL HepG2 Assay for human Myeloblastosis (Myb) Proto-Oncogene Transcription Factor (AID 2282986; active = hit-call score of the fitted dose curve at least 0.9, where 1 is the maximum; inactive = score below 0.9). The conditions noted are these: HepG2 Attagene CIS-FACTORIAL Myb reporter transcription; actives raise or lower the signal. The gist of the method:
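HepG2, transient MRTU transfection (cis-element promoters, endogenous TF activity), 24 h compound exposure. Readout: reporter mRNA via RT-PCR, 6-FAM labeling, HpaI digest, capillary electrophoresis. Gain/loss fit vs DMSO.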

The target in assay [13] is Nuclear respiratory factor 1 (Homo sapiens) (UniProt Q16656). The assay is described as follows: ATG_NRF1_CIS: Attagene CIS-FACTORIAL HepG2 Assay for human Nuclear Respiratory Factor 1 (NRF1) Orphan Gene (AID 2282987; active = hit-call score of the fitted dose curve at least 0.9, where 1 is the maximum; inactive = score below 0.9). The conditions noted are these: HepG2 NRF1 cis-element reporter, Attagene multiplex; actives raise or lower the signal. In a few lines:
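Endogenous NRF1-driven reporter transcription measured in transiently transfected human HepG2 liver cells. Readout: reporter mRNA by RT-PCR and capillary electrophoresis with fluorescence detection, 24 h post-dosing. Gain or loss of signal fitted relative to DMSO baseline.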

The target in assay [14] is Estrogen receptor (Homo sapiens) (UniProt P03372). The assay is described as follows: ATG_ERa_TRANS: Attagene TRANS-FACTORIAL HepG2 Assay for human Estrogen Receptor alpha (ERa) (AID 2282970). The conditions noted are these: HepG2 Attagene TRANS ERa GAL4 reporter, mRNA. In a few lines: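 After 24 h of compound treatment, RNA from HepG2 cells bearing transfected GAL4-UAS reporter constructs is converted to cDNA, amplified and fluorescently labelled. Capillary electrophoresis resolves the ERa-linked reporter; DMSO serves as negative control.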

In assay [15] the target is Steroid hormone receptor ERR1 (Homo sapiens) (UniProt P11474). Put plainly: ATG_ERRa_TRANS: Attagene TRANS-FACTORIAL HepG2 Assay for human Estrogen-Related Receptor alpha (ERRa) (AID 2282971). Conditions: HepG2 Attagene TRANS reporter, ERRa transactivation. The gist of the method: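 Transfected HepG2, 24 h dosing, ERRa-Gal4 chimera driving GAL4-UAS reporter. Readout: reporter mRNA via RT-PCR plus capillary electrophoresis (fluorescence). Positive direction vs DMSO control.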

Assay [16] deals with Glucocorticoid receptor (Homo sapiens) (UniProt P04150). The assay is described as follows: ATG_GR_TRANS: Attagene TRANS-FACTORIAL HepG2 Assay for human Glucocorticoid Receptor (GR) (AID 2282978).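 Also: activators score as hits since higher reporter transcript over DMSO is fitted.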 Conditions: HepG2 Attagene TRANS GR reporter, mRNA transcription. The gist of the method:
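Transient MRTU transfection of HepG2 (GAL4-UAS reporters, exogenous NR-GAL4 chimeras), 24 h dosing. Readout: reporter transcript via RT-PCR + capillary electrophoresis fluorescence. Positive direction vs DMSO baseline.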

Assay [17] addresses Hepatocyte nuclear factor 4-alpha (Homo sapiens) (UniProt P41235). The assay is described as follows: ATG_HNF4a_TRANS: Attagene TRANS-FACTORIAL HepG2 Assay for human Hepatocyte Nuclear Factor 4 alpha (HNF4a) (AID 2282982). The conditions noted are these: HepG2 HNF4a transactivation reporter, mRNA readout. In a few lines:
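Transfected HepG2 reporter cells are dosed for 24 h; reporter RNA is reverse-transcribed, amplified, fluorescently labelled and HpaI-digested before CE sizing. Positive-direction fit against DMSO.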

For assay [18], the target named is Nuclear receptor subfamily 4 group A member 2 (Homo sapiens) (UniProt P43354). Put plainly: ATG_NURR1_TRANS: Attagene TRANS-FACTORIAL HepG2 Assay for human Nuclear Receptor Related Protein 1 (NURR1) (AID 2282985). The conditions noted are these: HepG2 Attagene TRANS reporter, mRNA readout. In a few lines:
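Cells: HepG2, transiently transfected. Exposure: 24 h. Detection: fluorescence of labelled RT-PCR products separated by capillary electrophoresis; upward fit versus DMSO.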

Assay [19] concerns the target Androgen receptor (Homo sapiens) (UniProt P10275). Put plainly: ATG_AR_TRANS: Attagene TRANS-FACTORIAL HepG2 Assay for human Androgen Receptor (AR) (AID 2282973). The conditions noted are these: HepG2 Attagene TRANS-FACTORIAL AR reporter transcription. The gist of the method:
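Readout is reporter transcript abundance, quantified by fluorescent RT-PCR products separated on capillary electrophoresis. Human HepG2 liver cells carried transiently transfected NR-Gal4 chimera plus GAL4-UAS reporter constructs and were dosed for 24 h; activity scored upward versus DMSO.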

Oxysterols receptor LXR-alpha (Homo sapiens), sequence (Q13133 whole entry, looked up, the tested form may be a part): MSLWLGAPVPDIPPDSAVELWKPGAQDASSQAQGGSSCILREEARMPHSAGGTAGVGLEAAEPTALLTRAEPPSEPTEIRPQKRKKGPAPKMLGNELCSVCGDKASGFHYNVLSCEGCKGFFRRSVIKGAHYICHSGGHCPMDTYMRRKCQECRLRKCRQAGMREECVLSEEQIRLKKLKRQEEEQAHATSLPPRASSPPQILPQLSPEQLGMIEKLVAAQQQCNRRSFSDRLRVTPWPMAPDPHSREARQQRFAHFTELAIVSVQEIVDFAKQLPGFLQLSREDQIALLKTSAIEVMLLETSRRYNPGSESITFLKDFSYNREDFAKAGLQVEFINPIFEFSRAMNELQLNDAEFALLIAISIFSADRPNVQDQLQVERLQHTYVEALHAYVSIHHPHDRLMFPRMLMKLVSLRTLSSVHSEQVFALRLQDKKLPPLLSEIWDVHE
Bile acid receptor (Homo sapiens), sequence (Q96RI1 whole entry, looked up, the tested form may be a part): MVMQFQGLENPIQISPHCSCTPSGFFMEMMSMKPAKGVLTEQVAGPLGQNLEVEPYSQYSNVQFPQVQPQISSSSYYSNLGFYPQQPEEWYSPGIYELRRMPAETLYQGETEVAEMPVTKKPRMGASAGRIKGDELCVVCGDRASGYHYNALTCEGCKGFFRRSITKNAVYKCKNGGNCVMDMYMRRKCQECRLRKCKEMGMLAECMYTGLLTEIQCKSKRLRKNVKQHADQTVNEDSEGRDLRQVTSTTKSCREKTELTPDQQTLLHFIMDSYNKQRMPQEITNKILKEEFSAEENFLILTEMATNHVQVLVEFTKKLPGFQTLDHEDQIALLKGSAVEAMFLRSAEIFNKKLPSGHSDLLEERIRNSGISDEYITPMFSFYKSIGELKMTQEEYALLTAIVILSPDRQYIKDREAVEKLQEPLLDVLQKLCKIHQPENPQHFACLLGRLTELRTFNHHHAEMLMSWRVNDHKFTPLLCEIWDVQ
Nuclear receptor subfamily 1 group I member 3 (Homo sapiens), sequence (Q14994 whole entry, looked up, the tested form may be a part): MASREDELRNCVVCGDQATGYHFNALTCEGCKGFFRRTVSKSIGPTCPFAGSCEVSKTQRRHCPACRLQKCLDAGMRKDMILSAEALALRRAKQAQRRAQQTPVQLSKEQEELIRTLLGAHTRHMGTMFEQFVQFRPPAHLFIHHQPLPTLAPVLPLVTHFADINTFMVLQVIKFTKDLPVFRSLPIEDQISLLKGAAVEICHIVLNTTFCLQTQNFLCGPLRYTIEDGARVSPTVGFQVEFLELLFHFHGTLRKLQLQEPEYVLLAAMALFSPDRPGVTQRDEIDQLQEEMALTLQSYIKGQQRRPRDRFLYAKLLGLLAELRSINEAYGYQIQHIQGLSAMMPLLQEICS
X-box-binding protein 1 (Homo sapiens), sequence (P17861 whole entry, looked up): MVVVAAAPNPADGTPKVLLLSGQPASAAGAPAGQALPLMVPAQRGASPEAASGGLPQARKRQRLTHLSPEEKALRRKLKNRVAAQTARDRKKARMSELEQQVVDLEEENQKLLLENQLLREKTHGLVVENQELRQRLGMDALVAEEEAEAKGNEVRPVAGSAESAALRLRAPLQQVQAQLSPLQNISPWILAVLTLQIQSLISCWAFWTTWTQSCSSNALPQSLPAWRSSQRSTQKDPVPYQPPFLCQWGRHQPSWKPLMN
Estrogen receptor (Homo sapiens), sequence (P03372 whole entry, looked up, the tested form may be a part): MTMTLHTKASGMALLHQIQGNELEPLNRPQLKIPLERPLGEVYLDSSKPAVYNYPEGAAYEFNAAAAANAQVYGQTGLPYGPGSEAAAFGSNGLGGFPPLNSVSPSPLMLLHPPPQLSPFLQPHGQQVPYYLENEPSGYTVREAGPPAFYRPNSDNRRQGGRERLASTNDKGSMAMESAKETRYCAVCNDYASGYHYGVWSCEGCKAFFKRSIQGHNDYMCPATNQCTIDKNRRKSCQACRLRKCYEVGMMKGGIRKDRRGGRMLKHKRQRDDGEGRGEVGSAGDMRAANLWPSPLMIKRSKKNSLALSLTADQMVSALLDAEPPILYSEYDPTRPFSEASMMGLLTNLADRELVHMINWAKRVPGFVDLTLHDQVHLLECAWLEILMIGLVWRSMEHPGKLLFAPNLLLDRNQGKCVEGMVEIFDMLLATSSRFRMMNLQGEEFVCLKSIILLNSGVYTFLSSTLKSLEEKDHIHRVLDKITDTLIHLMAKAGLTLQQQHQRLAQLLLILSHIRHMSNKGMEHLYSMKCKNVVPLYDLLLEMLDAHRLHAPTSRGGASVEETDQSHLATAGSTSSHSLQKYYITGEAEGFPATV
Nuclear respiratory factor 1 (Homo sapiens), sequence (Q16656 whole entry, looked up): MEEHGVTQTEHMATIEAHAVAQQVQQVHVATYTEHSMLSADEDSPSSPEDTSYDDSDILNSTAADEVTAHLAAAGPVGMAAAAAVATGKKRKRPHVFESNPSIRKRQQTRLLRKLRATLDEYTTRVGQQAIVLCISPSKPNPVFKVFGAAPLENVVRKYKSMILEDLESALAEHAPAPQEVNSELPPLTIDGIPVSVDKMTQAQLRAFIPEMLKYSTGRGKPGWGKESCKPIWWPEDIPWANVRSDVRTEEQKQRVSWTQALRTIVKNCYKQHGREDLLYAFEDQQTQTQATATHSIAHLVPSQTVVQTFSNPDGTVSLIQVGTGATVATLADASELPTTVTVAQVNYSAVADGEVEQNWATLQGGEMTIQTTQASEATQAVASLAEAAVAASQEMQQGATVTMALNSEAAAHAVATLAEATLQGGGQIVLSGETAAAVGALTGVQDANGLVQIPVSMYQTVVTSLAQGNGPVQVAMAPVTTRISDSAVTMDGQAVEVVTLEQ
Transcriptional activator Myb (Homo sapiens), sequence (P10242 whole entry, looked up): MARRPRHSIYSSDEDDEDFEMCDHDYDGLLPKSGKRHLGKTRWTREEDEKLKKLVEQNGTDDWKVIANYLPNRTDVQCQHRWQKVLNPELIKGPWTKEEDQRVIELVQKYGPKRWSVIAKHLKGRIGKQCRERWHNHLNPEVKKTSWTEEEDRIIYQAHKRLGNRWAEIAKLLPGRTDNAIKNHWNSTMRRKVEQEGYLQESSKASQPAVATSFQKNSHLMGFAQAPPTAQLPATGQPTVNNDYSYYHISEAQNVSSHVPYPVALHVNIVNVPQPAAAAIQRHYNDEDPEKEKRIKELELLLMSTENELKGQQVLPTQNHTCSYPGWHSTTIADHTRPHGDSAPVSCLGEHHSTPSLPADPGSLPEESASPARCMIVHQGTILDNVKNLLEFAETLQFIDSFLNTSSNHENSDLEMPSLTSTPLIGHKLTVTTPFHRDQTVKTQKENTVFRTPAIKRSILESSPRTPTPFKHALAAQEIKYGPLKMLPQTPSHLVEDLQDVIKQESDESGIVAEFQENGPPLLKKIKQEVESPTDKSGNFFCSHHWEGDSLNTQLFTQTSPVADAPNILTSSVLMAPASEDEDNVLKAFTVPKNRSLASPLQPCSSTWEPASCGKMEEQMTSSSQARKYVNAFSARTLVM
Oxysterols receptor LXR-beta (Homo sapiens), sequence (P55055 whole entry, looked up, the tested form may be a part): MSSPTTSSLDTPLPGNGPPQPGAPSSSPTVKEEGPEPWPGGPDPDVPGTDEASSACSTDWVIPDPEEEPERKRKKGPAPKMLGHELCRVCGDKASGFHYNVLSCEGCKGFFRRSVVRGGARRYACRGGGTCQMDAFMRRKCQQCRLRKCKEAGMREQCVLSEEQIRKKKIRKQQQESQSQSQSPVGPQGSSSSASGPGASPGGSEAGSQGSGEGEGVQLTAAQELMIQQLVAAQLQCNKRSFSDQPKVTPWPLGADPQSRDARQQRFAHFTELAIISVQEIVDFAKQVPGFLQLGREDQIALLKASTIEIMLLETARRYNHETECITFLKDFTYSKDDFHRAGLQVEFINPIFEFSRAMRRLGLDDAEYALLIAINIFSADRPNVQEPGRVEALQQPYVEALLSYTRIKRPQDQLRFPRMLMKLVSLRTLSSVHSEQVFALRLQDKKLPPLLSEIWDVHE
Glucocorticoid receptor (Homo sapiens), sequence (P04150 whole entry, looked up, the tested form may be a part): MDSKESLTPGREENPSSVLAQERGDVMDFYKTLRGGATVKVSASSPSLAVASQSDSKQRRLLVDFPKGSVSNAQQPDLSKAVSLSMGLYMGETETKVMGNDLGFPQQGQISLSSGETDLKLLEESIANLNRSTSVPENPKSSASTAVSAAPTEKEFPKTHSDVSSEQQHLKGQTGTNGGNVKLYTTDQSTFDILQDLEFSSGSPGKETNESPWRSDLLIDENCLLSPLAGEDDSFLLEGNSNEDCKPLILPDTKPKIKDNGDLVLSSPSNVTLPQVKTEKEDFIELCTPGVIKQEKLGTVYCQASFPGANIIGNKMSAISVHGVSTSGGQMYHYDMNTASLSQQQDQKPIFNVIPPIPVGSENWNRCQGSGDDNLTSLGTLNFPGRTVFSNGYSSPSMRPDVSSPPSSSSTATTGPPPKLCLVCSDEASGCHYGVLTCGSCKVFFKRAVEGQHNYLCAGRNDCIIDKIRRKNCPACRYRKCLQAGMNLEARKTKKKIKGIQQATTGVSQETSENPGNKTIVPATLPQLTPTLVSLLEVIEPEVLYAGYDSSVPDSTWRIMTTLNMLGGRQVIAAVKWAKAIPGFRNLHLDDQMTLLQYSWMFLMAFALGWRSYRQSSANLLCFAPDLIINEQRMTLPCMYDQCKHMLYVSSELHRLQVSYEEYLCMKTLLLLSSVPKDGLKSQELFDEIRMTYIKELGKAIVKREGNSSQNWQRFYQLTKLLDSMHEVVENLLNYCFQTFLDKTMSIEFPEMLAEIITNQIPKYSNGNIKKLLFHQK
Hepatocyte nuclear factor 4-alpha (Homo sapiens), sequence (P41235 whole entry, looked up): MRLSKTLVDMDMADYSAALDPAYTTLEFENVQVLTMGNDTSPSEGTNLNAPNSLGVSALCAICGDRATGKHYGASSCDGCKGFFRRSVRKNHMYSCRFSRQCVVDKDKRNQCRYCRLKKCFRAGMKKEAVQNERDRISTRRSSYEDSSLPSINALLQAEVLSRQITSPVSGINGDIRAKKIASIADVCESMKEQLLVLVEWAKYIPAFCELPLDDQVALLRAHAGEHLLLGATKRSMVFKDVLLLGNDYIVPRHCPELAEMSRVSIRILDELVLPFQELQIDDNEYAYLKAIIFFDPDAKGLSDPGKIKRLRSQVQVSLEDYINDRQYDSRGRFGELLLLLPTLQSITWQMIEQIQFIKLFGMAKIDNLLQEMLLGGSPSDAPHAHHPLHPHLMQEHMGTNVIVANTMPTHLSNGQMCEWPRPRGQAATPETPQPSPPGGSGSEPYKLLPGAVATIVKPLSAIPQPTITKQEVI

A word on the AC50: it is the concentration giving half of the maximal activity seen. Consider `Nc1ccc(N)cc1`, for which, in assay [1], the AC50 is 23.8 µM (active). Moreover, the result in [1], in assay [2], in assay [3], in assay [4], in [5] and in assay [6] was inactive. In addition, the result in assay [7], in [8], in assay [9], in assay [10], in assay [11] and in assay [12] was inactive. The compound was classed as inactive in assay [13].

As to `C=CCN=C=S`, the call in assay [1], in assay [2], in assay [3], in [14], in [15] and in assay [4] was inactive. Moreover, the call in assay [5], in [6], in assay [9], in [11], in assay [12] and in assay [13] was inactive.

In the case of `CC1(C)[C@H](C(=O)O[C@H](C#N)c2cccc(Oc3ccccc3)c2)[C@@H]1/C=C(\Cl)C(F)(F)F`, the result in [1], in assay [2], in assay [3], in assay [4], in assay [6] and in assay [16] was inactive. Further, the result in assay [7], in assay [17], in [10], in [11], in assay [12] and in assay [13] was inactive. For the same compound, the half-maximal activity concentration (AC50) in assay [2] was 0.502 µM (active).

In the case of `c1ccc2sc(SNC3CCCCC3)nc2c1`, the AC50 in [1] is 34.4 µM (active). Moreover, the outcome in [2], in assay [3], in assay [14], in assay [4], in [5] and in assay [16] was inactive. Moreover, the compound was called inactive in assay [8], in assay [11], in [18], in assay [12] and in [13].

Take `Cc1ccccc1OP(=O)(Oc1ccccc1C)Oc1ccccc1C`: the AC50 in assay [1] is 56.1 µM (active); in [2], 0.533 µM (active); in assay [14], 1.3 µM (active); in [4], 56.1 µM (active). Further, the outcome in assay [3], in [15], in assay [19], in [5], in assay [16] and in assay [7] was inactive. Also, the compound was classed as inactive in assay [8], in assay [9], in assay [11], in assay [12] and in [13].
